# Laboratory results published in PubChem BioAssay (NCI).
# About 79,000 compounds went through this panel and 15% of them were active in at least one assay; those are over-represented in the sample as a whole. Unmarked numbers belong to inactive results. The source made the active and inactive calls. Rule as the data show it: active = growth inhibition above about 70%; inactive = the rest.
# Tests used:
# [1] = NCI Yeast Anticancer Drug Screen. Data for the rad52 strain (AID 147);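 also: 0% = growth of vehicle-treated control cultures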; details: S. cerevisiae rad52 mutant growth inhibition, hits give high values
# Summary of the method: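 Inhibition of yeast growth, referenced to vehicle controls, was the measured output for a strain with defective DNA damage repair.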
# [2] = NCI Yeast Anticancer Drug Screen. Data for the wt1 strain (AID 149);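 also: 0% = growth of vehicle-treated wt1 cultures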; details: S. cerevisiae wt1 strain (SPY 50644) growth inhibition, hits give high values
# Summary of the method: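 Readout: yeast growth inhibition, normalised to vehicle controls, in the wt1 strain exposed to test compounds.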
# [3] = NCI Yeast Anticancer Drug Screen. Data for the rad50EPP+ strain (AID 151);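 also: 0% = growth of vehicle-treated control cultures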; details: S. cerevisiae rad50 mutant strain, hits give high values
# Summary of the method: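 Genetically defined yeast (rad50EPP+, DNA damage repair alteration) is grown with compound, and inhibition of growth is expressed relative to vehicle-treated controls.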
# [4] = NCI Yeast Anticancer Drug Screen. Data for the mgt1 strain (AID 153); details: S. cerevisiae mgt1 mutant growth inhibition, hits give high values
# Summary of the method: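 In the mgt1 strain, test compounds were added and growth inhibition was determined relative to vehicle-treated controls.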
# [5] = NCI Yeast Anticancer Drug Screen. Data for the rad50 strain (AID 155);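 also: 0% = growth of vehicle-only cultures of the same strain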; details: S. cerevisiae rad50 strain growth inhibition, hits give high values
# Summary of the method: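 Compounds were tested on a yeast strain with an engineered DNA damage repair alteration; the reported value is growth inhibition normalised to vehicle treatment.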
# [6] = NCI Yeast Anticancer Drug Screen. Data for the mec2-1 strain (AID 157); details: S. cerevisiae mec2-1 strain, hits give high values
# Summary of the method: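 Each compound was tested on mec2-1 yeast, a strain altered in DNA damage repair or cell cycle control. Growth inhibition is reported relative to vehicle.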
# [7] = NCI Yeast Anticancer Drug Screen. Data for the rad14 strain (AID 159);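 also: 0% = growth of vehicle-treated control cultures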; details: S. cerevisiae rad14 strain growth inhibition, hits give high values
# Summary of the method: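 Compound-treated yeast with a defined DNA-repair lesion; growth inhibition normalised to vehicle-treated cultures.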
# [8] = NCI Yeast Anticancer Drug Screen. Data for the sgs1 mgt1 strain (AID 161);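 also: 0% = growth of cultures given vehicle only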; details: S. cerevisiae sgs1 mgt1 strain, hits give high values
# Summary of the method: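 Mutant yeast exposed to compound; growth scored against vehicle-only wells.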
# [9] = NCI Yeast Anticancer Drug Screen. Data for the CLN2oe strain (AID 163);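 also: 0% = growth of vehicle-only control cultures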; details: S. cerevisiae CLN2oe strain, hits give high values
# Summary of the method: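 First, the altered yeast strain was treated with each compound; second, its growth was measured; finally, inhibition was derived by comparison with vehicle controls.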
# [10] = NCI Yeast Anticancer Drug Screen. Data for the cln2 rad14 strain (AID 165);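 also: 0% = growth equal to vehicle treated cultures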; details: S. cerevisiae cln2 rad14 strain, hits give high values
# Summary of the method: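 Test compounds were added to cln2 rad14 yeast cultures; inhibition of growth was then determined by comparison with vehicle treatment.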
# [11] = NCI Yeast Anticancer Drug Screen. Data for the bub3 strain (AID 167); details: S. cerevisiae bub3 mutant strain, hits give high values
# Summary of the method: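 Growth of a checkpoint-deficient yeast mutant is measured after compound exposure. Values represent inhibition relative to vehicle.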
# [12] = NCI Yeast Anticancer Drug Screen. Data for the wt2 strain (AID 169);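 also: 0% = growth of vehicle-treated yeast cultures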; details: S. cerevisiae wt2 strain growth inhibition, hits give high values
# Summary of the method: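 The panel's yeast strains carry defined changes in DNA repair or cell cycle genes. Each strain is grown with compound, and growth loss is scored relative to vehicle.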
# [13] = NCI Yeast Anticancer Drug Screen. Data for the mlh1 strain (AID 171);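 also: 0% = growth of vehicle-treated control cultures of the same strain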; details: S. cerevisiae mlh1 strain growth inhibition, hits give high values
# Summary of the method: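 Inhibition values reflect reduced yeast growth in the presence of compound, referenced to vehicle controls, using a strain chosen for its alteration in DNA repair or cell cycle control.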
# [14] = NCI Yeast Anticancer Drug Screen. Data for the sgs1 strain (AID 173);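 also: 0% = growth of vehicle-only control cultures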; details: S. cerevisiae sgs1 mutant, hits give high values
# Summary of the method: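 Vehicle-treated cultures served as reference for growth inhibition of a yeast strain altered in DNA damage repair or cell cycle control after compound exposure.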
# [15] = NCI Yeast Anticancer Drug Screen. Data for the mlh1 rad18 strain (AID 175); details: S. cerevisiae mlh1 rad18 strain growth inhibition, hits give high values
# Summary of the method: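 Inhibition values reflect reduced growth of mutant yeast versus vehicle-treated controls following compound exposure; the mutations affect DNA damage repair.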
# [16] = NCI Yeast Anticancer Drug Screen. Data for the rad18 strain (AID 177); details: S. cerevisiae rad18 mutant growth inhibition, hits give high values
# Summary of the method: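 Steps: expose repair-mutant yeast to compound; measure growth; express as inhibition relative to vehicle control.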
# [17] = at 5.0 µM (retest, dose inferred, filed as 0.5)
# [18] = at 50.0 µM (retest, dose inferred, filed as 5.0)
smiles,measurement,setting,value
CCCCN1C(=O)N(c2ccc(OCC)cc2)C2N(CCCC)C1C(C)(C)C2(C)C (stereo not drawn),growth inhibition,[1]; at 1.2 µM,-6%
same,growth inhibition,[1]; at 3.7 µM,-13%
same,growth inhibition,[1]; at 11.0 µM,3%
same,growth inhibition,[1]; at 33.0 µM,30%
same,growth inhibition,[1]; at 100.0 µM,86% (active)
same,growth inhibition,[2]; at 1.2 µM,-3%
same,growth inhibition,[2]; at 3.7 µM,3%
same,growth inhibition,[2]; at 11.0 µM,9%
same,growth inhibition,[2]; at 33.0 µM,19%
same,growth inhibition,[2]; at 100.0 µM,52%
same,growth inhibition,[3]; at 1.2 µM,-7%
same,growth inhibition,[3]; at 3.7 µM,-6%
same,growth inhibition,[3]; at 11.0 µM,7%
same,growth inhibition,[3]; at 33.0 µM,19%
same,growth inhibition,[3]; at 100.0 µM,30%
same,growth inhibition,[4]; at 1.2 µM,-4%
same,growth inhibition,[4]; at 3.7 µM,-7%
same,growth inhibition,[4]; at 11.0 µM,-6%
same,growth inhibition,[4]; at 33.0 µM,-7%
same,growth inhibition,[4]; at 100.0 µM,5%
same,growth inhibition,[5]; at 1.2 µM,-17%
same,growth inhibition,[5]; at 3.7 µM,-18%
same,growth inhibition,[5]; [17],0%
same,growth inhibition,[5]; at 11.0 µM,9%
same,growth inhibition,[5]; at 33.0 µM,35%
same,growth inhibition,[5]; [18],50%
same,growth inhibition,[5]; at 50.0 µM,49.6%
same,growth inhibition,[5]; at 100.0 µM,84% (active)
same,growth inhibition,[6]; at 1.2 µM,-5%
same,growth inhibition,[6]; at 3.7 µM,-4%
same,growth inhibition,[6]; [17],4%
same,growth inhibition,[6]; at 11.0 µM,-5%
same,growth inhibition,[6]; at 33.0 µM,-5%
same,growth inhibition,[6]; [18],62%
same,growth inhibition,[6]; at 50.0 µM,19.9%
same,growth inhibition,[6]; at 100.0 µM,22%
same,growth inhibition,[7]; at 1.2 µM,-1%
same,growth inhibition,[7]; at 3.7 µM,-6%
same,growth inhibition,[7]; at 11.0 µM,-6%
same,growth inhibition,[7]; at 33.0 µM,15%
same,growth inhibition,[7]; at 100.0 µM,72% (active)
same,growth inhibition,[8]; [17],12%
same,growth inhibition,[8]; [18],82% (active)
same,growth inhibition,[8]; at 50.0 µM,65.3%
same,growth inhibition,[9]; at 1.2 µM,-10%
same,growth inhibition,[9]; at 3.7 µM,-9%
same,growth inhibition,[9]; at 11.0 µM,-10%
same,growth inhibition,[9]; at 33.0 µM,-10%
same,growth inhibition,[9]; at 100.0 µM,0%
same,growth inhibition,[10]; [17],-3%
same,growth inhibition,[10]; [18],13%
same,growth inhibition,[10]; at 50.0 µM,21.1%
same,growth inhibition,[11]; at 1.2 µM,-9%
same,growth inhibition,[11]; at 3.7 µM,-7%
same,growth inhibition,[11]; [17],-2%
same,growth inhibition,[11]; at 11.0 µM,-12%
same,growth inhibition,[11]; at 33.0 µM,-11%
same,growth inhibition,[11]; [18],24%
same,growth inhibition,[11]; at 50.0 µM,27.9%
same,growth inhibition,[11]; at 100.0 µM,25%
same,growth inhibition,[12]; at 1.2 µM,-3%
same,growth inhibition,[12]; at 3.7 µM,4%
same,growth inhibition,[12]; at 11.0 µM,12%
same,growth inhibition,[12]; at 33.0 µM,26%
same,growth inhibition,[12]; at 100.0 µM,91% (active)
same,growth inhibition,[13]; at 1.2 µM,-6%
same,growth inhibition,[13]; at 3.7 µM,-11%
same,growth inhibition,[13]; at 11.0 µM,-9%
same,growth inhibition,[13]; at 33.0 µM,-3%
same,growth inhibition,[13]; at 100.0 µM,79% (active)
same,growth inhibition,[14]; at 1.2 µM,-2%
same,growth inhibition,[14]; at 3.7 µM,-2%
same,growth inhibition,[14]; at 11.0 µM,20%
same,growth inhibition,[14]; at 33.0 µM,57%
same,growth inhibition,[14]; at 100.0 µM,95% (active)
same,growth inhibition,[15]; [17],13%
same,growth inhibition,[15]; [18],84% (active)
same,growth inhibition,[15]; at 50.0 µM,54.1%
same,growth inhibition,[16]; at 1.2 µM,-7%
same,growth inhibition,[16]; at 3.7 µM,0%
same,growth inhibition,[16]; at 11.0 µM,27%
same,growth inhibition,[16]; at 33.0 µM,74% (active)
same,growth inhibition,[16]; at 100.0 µM,93% (active)
